Data as given in PubChem BioAssay AID1159580 (chemical genetic matrix, 2015).
Out of some 5,500 compounds screened, about 2,000 (36%) were called active. Not shown: some 18% with an inconclusive outcome. No stated cut-off is given here; in the data, active means normalized growth mostly below about 0.91 (no sharp cut-off); inconclusive means no clear call, values can overlap the other calls; inactive means mostly above about 0.92. The list shows a part of the results.

Assay: chemical genetic growth profiling, strain panel (AID 1159580);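 further: tested at 20 µM; growth read once vehicle control cultures reached saturation at 30 °C; 1 = growth at the plate median or of vehicle wells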
Conditions: growth OD
[1] = S. cerevisiae deletion strains, locus YAL013W, strain DEP1, stronger effect = lower value
[2] = S. cerevisiae deletion strains, locus YGR078C, strain PAC10, stronger effect = lower value
[3] = S. cerevisiae deletion strains, locus YNL322C, strain KRE1, stronger effect = lower value

Measured: normalized growth

O=C1NC(=O)C(c2ccccc2)(c2ccccc2)N1
inactive: [1] 1.01 | S. cerevisiae deletion strains, locus YAL040C, strain CLN3, stronger effect = lower value 1.1 | S. cerevisiae deletion strains, locus YCL061C, strain MRC1 (second series), stronger effect = lower value 1 | S. cerevisiae deletion strains, locus YDR363W, strain ESC2, stronger effect = lower value 1.02 | S. cerevisiae deletion strains, locus YER002W, strain NOP16, stronger effect = lower value 0.991 | [2] 1.02 | S. cerevisiae deletion strains, locus YNL128W, strain TEP1, stronger effect = lower value 1 | S. cerevisiae deletion strains, locus YNL175C, strain NOP13, stronger effect = lower value 0.993 | S. cerevisiae deletion strains, locus YNL197C, strain WHI3, stronger effect = lower value 1.01 | S. cerevisiae deletion strains, locus YNL224C, strain SQS1, stronger effect = lower value 0.975 | [3] 1.03 | S. cerevisiae deletion strains, locus YOR083W, strain WHI5 (second series), stronger effect = lower value 1.03

O=C1c2ccccc2C(=O)C1(c1ccccc1)[N+](=O)[O-]
active: [1] 0.848 | S. cerevisiae deletion strains, locus YBR229C, strain ROT2, stronger effect = lower value 0.78 | S. cerevisiae deletion strains, locus YCL061C, strain MRC1, stronger effect = lower value 0.818 | S. cerevisiae deletion strains, locus YDL101C, strain DUN1, stronger effect = lower value 0.776 | S. cerevisiae deletion strains, locus YDL134C, strain PPH21, stronger effect = lower value 0.897 | [2] 0.664 | S. cerevisiae deletion strains, locus YHR030C, strain SLT2, stronger effect = lower value 0.587 | S. cerevisiae deletion strains, locus YHR087W, strain rtc3, stronger effect = lower value 0.811 | S. cerevisiae deletion strains, locus YJR043C, strain POL32, stronger effect = lower value 0.861 | S. cerevisiae deletion strains, locus YJR075W, strain HOC1, stronger effect = lower value 0.747 | S. cerevisiae deletion strains, locus YLR039C, strain RIC1, stronger effect = lower value 0.734 | S. cerevisiae deletion strains, locus YLR262C, strain YPT6, stronger effect = lower value 0.8 | S. cerevisiae deletion strains, locus YMR219W, strain ESC1, stronger effect = lower value 0.832 | S. cerevisiae deletion strains, locus YMR263W, strain SAP30, stronger effect = lower value 0.813 | S. cerevisiae deletion strains, locus YNL153C, strain GIM3, stronger effect = lower value 0.803 | S. cerevisiae deletion strains, locus YNR030W, strain Alg12, stronger effect = lower value 0.0637 | S. cerevisiae deletion strains, locus YPL055C, strain LGE1, stronger effect = lower value 0.799 | S. cerevisiae deletion strains, locus YPL241C, strain CIN2, stronger effect = lower value 0.0628
inactive: S. cerevisiae deletion strains, locus YEL061C, strain CIN8, stronger effect = lower value 0.943 | S. cerevisiae deletion strains, locus YLR058C, strain SHM2 (second series), stronger effect = lower value 1.03 | S. cerevisiae deletion strains, locus YLR085C, strain ARP6, stronger effect = lower value 0.975 | S. cerevisiae deletion strains, locus YML094W, strain GIM5, stronger effect = lower value 0.946 | S. cerevisiae deletion strains, locus YMR307W, strain GAS1, stronger effect = lower value 0.919 | S. cerevisiae deletion strains, locus YNL298W, strain CLA4 (second series), stronger effect = lower value 0.956 | [3] 1.01 | S. cerevisiae deletion strains, locus YOL006C, strain TOP1, stronger effect = lower value 0.893 | S. cerevisiae deletion strains, locus YPR135W, strain CTF4, stronger effect = lower value 0.798 | S. cerevisiae strains, strain wild type, stronger effect = lower value 0.985
